Compound activity as filed in PubChem.
Cav32 inh: Cav3.2 calcium influx blockers – cell-based, Fluo-4 calcium fluorescence, FDSS, MLSMR library, primary screen. Voltage-dependent T-type calcium channel subunit alpha-1H (Homo sapiens), O95180. Cav3.2-expressing cells; hits give low values. B-score at 10 µM. actives 4% (n = 100,000);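 active = single-dose well whose peak fluorescence ratio is a statistical outlier from its plate by either plate-standardised score or position-corrected B-score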
CYP2C9 act: human CYP2C9 activators, primary screen, biochemical, luminescence. Cytochrome P450 2C9 (Homo sapiens), P11712. recombinant CYP2C9, luciferin-H conversion; hits give high values; factor 1 = untreated enzyme, 0 = blocked. activation factor at 5 µM. actives 1.4% (n = 96,000);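 active = activation factor of 2 or more for CYP2C9 at a 5 µM dose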
Pyk2 oligo antag: antagonists of Pyk2 self-association, primary screen, Q293 cells, FERM NanoBiT luminescence, HTS; Protein-tyrosine kinase 2-beta (Homo sapiens), Q14289; z-score (the deposit names both 25 µM and 10 µM); hits give low values; actives 0.83% (n = 99,000); AID 1347419, 2020;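 active = Z-score of -3 or lower, scaled per plate to the spread of control and sample wells; inactive = z-score above -3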;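 note: negative z-score means lost luminescence so less FERM oligomerization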
CYP2C19 inhib: blockers of cytochrome P450 2C19 activity – biochemical, luminescence, ADME assay, primary screen; actives 21% (n = 96,000); AID 778, 2007; CYP2C19 Supersomes, luciferin-H EGE luminescence, 30 min; inhibition, % at 5 µM; P33261;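 active = CYP2C19 inhibition above a set limit at 5 µM in the primary screen, cut at about 50% in these data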
CYP2C9 inhib: blockers of cytochrome P450 2C9 activity – biochemical, luminescence, ADME assay, primary screen. inhibition, % at 5 µM. CYP2C9 Supersomes, luciferin-H conversion. actives 20% (n = 96,000);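 active = blocking of liver enzyme CYP2C9 beyond about 50% at 5 µM, limit read from the data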
CYP2C19 act: human CYP2C19 activators, primary screen, biochemical, luminescence. activation factor at 5 µM. recombinant CYP2C19, luciferin-H EGE luminescence; hits give high values; 0 = fully inhibited enzyme, 1 = untreated enzyme. Cytochrome P450 2C19 (Homo sapiens), P33261. 96,000 tested, under 10 active;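 active = activation factor of at least 2 at 5 µM in the primary screen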
Large screens that a line does not name were inactive. In the library only some 27% were active in any assay of this set; here they are far more common.

Cc1cc(C)c2c(c1)/C(=N/NS(=O)(=O)c1ccccc1)CCC2	none
CC(=O)c1cc(CC=C(C)C)c(O)c(CC=C(C)C)c1O	CYP2C19 inhib 83.8, CYP2C9 inhib 70.9 (no result: Cav32 inh)
CC(=O)Nc1cccc(-c2nnc(-c3ccccc3)o2)c1	none
COc1ccc(NC(=O)CSc2nnc(Cc3cccn3C)n2CCc2ccccc2)c(OC)c1	CYP2C19 inhib 74.8
CN1CCN(C(=O)C2=C[C@H](c3ccc(C(F)(F)F)cc3)C[C@H](OCc3ccc(CO)cc3)O2)CC1	none (no result: CYP2C9 act, Pyk2 oligo antag, CYP2C19 inhib, CYP2C9 inhib, CYP2C19 act)
CCCCn1cnc2cc(NCc3cccc(OC)c3O)ccc21	none
Cc1cccc(-n2nnc(C(=O)NC3CCCc4ccccc43)c2N)c1 (stereo unspecified)	Cav32 inh -6.6
Cc1ccc2cc(CN(Cc3ccccc3)Cc3nnnn3C3CCCC3)c(=O)[nH]c2c1	CYP2C19 inhib 86.7, CYP2C9 inhib 81.5 (no result: Cav32 inh)
Cc1nc2cc(-c3ccccc3)nn2c(C)c1CCC(=O)NCc1ccco1	CYP2C19 inhib 56, CYP2C9 inhib 52 (no result: Pyk2 oligo antag)
Cc1cc(C)nc(N(C#N)Cc2cccc3ccccc23)n1	Cav32 inh -5.2, CYP2C9 act 2.9, CYP2C19 inhib 59
CCCCNC(=O)COC(=O)c1cc(C)nc2ccccc12	CYP2C9 act 2.6, CYP2C19 inhib 75
Cc1ccc(C2=NOC(C)(c3nnc(-c4ccc(Cl)cc4)o3)C2)cc1 (stereo unspecified)	none (no result: CYP2C9 act, Pyk2 oligo antag, CYP2C19 inhib, CYP2C9 inhib, CYP2C19 act)
COc1ccccc1C1(O)CC2CCC(C1)N2S(=O)(=O)c1ccc(C(C)=O)cc1 (stereo unspecified)	none
Cc1ccccc1Sc1c(C#N)c(-c2ccccc2)nn1C	none
CC(NC(=O)CN(C)Cc1nc2ccccc2c(=O)[nH]1)c1ccccc1 (stereo unspecified)	none
O=C(Nc1nnc(C2CC2)s1)c1cc(S(=O)(=O)N2CCN(c3ccccc3)CC2)ccc1Cl	none
Cc1cc2cc(CNC(=O)c3cccc([N+](=O)[O-])c3)ccc2[nH]1	none (no result: CYP2C9 act, Pyk2 oligo antag, CYP2C19 inhib, CYP2C9 inhib, CYP2C19 act)
CCOc1ccc(OCC)c(-c2c(=O)n(OCc3ccc(C(C)(C)C)cc3)c3ccccc3[n+]2[O-])c1	CYP2C19 inhib 87.8, CYP2C9 inhib 52.4
COc1ccc2nc(NC(=O)CSc3ccccc3)sc2c1	CYP2C9 inhib 63
CCC(=O)c1ccccc1OCCN1C(=O)NC(C)(C)C1=O	CYP2C19 inhib 75, CYP2C9 inhib 67
C#CCSC1=C(C#N)C(c2cccs2)C(C(=O)OCC)=C(C)N1 (stereo unspecified)	CYP2C19 inhib 64.0, CYP2C9 inhib 72.0
Cc1nc2ccc(S(=O)(=O)NC(C(=O)NCc3ccc4c(c3)OCO4)C(C)C)cc2s1 (stereo unspecified)	CYP2C19 inhib 51 (no result: Pyk2 oligo antag)
CCOC(=O)c1cc2sc(C)cc2n1CC(=O)N(CC)CC	CYP2C19 inhib 54.3
CNc1nc(C)c(C#N)c(-c2ccccc2)c1C(C)=O	CYP2C19 inhib 55 (no result: Cav32 inh)
O=C(NCCc1ccccc1)C1CCN(S(=O)(=O)c2cccc3nsnc23)CC1	CYP2C9 act 2
CCCCn1nnnc1NCc1ccc(OC)c(OC)c1	none
Cc1cc(C)nc(N2CCN(c3nnnn3-c3ccccc3)CC2)n1	CYP2C9 inhib 85
CSc1cccc(NC(=O)C2CCN(C(=O)c3ccccc3C)CC2)c1	none (no result: Cav32 inh, CYP2C9 act, CYP2C19 inhib, CYP2C9 inhib, CYP2C19 act)
CN1CCN(S(=O)(=O)c2ccc(Br)s2)CC1	none
CCSc1ccccc1C(=O)NCc1ccc2c(c1)OCO2	CYP2C19 inhib 99
CCCCC1CC1C(=O)Nc1ncc2c(n1)CC(C)(C)CC2=O (stereo unspecified)	none
Clc1ccc(SCCCCn2ccnc2)cc1	CYP2C19 inhib 99.7, CYP2C9 inhib 99.5
O=C(OCn1nnc2ccccc2c1=O)c1ccc(S(=O)(=O)N2CCOCC2)cc1	none
Cn1c(=O)oc2cc(S(=O)(=O)N3CCN(Cc4ccc5c(c4)OCO5)CC3)ccc21	none
CCCCOP(=O)(OCCCC)C1(NS(=O)(=O)c2ccccc2)C=CC(=O)c2ccccc21 (stereo unspecified)	CYP2C9 inhib 60.4
O=C(/C=C/c1ccccc1)NC(NC(=S)Nc1ccc(Cl)cc1)C(Cl)(Cl)Cl (stereo unspecified)	Cav32 inh -7.4, CYP2C9 inhib 70
Cc1ccccc1-n1nc(C)c2cc(C(=O)N3CCN(S(=O)(=O)c4ccc(F)cc4)CC3)sc21	CYP2C9 inhib 75.1
CCC1ON(c2ccccc2)C2c3nc4ccccc4n3CC12 (stereo unspecified)	none (no result: CYP2C9 act, Pyk2 oligo antag, CYP2C19 inhib, CYP2C9 inhib, CYP2C19 act)
CCOC(=O)C1=C(C)N=C2SC(C)C(=O)N2C1c1ccc(OC(C)=O)c(OCC)c1 (stereo unspecified)	CYP2C19 inhib 65, CYP2C9 inhib 63 (no result: Cav32 inh, Pyk2 oligo antag)
O=C(NCc1ccncc1)Nc1cccc(Cl)c1	CYP2C19 inhib 89.8, CYP2C9 inhib 81.2
CCOC(=O)C1=C(C)OC(N)=C(C#N)C1c1ccc(OC)c(C)c1OC (stereo unspecified)	CYP2C19 inhib 72.8, CYP2C9 inhib 55.3
CCOC(=O)C1CCCc2c1[nH]c1c(C(=O)O)cccc21 (stereo unspecified)	none
COCCSc1ccccc1C(=O)Nc1cccnc1	none
Cc1ccc2nc(NC(=O)C(NS(=O)(=O)c3cccc4nsnc34)C(C)C)sc2c1 (stereo unspecified)	CYP2C9 inhib 76.6 (no result: Pyk2 oligo antag)
CCN1C(=O)c2cccc3c(S(=O)(=O)NCCCN4CCOCC4)ccc1c23	CYP2C19 inhib 54
OC(CNc1ccccc1)COc1ccc(OCC(O)CNc2ccccc2)cc1 (stereo unspecified)	CYP2C9 inhib 67
O=S(=O)(/C=C/c1ccccc1)Nc1ccc(N2CCOCC2)cc1	CYP2C19 inhib 93.7, CYP2C9 inhib 83.1
O=C(NCCc1ccccc1)c1ccc2c(c1)S(=O)(=O)c1ccccc1C2=O	none (no result: CYP2C9 act, Pyk2 oligo antag, CYP2C19 inhib, CYP2C9 inhib, CYP2C19 act)
O=C(O)c1ccc2c(c1)C(=O)N(c1cc(C(=O)O)ccc1Br)C2=O	none
CCOC(=O)CNC(=O)CSc1nc(N(C)C)nc(N2CCOCC2)n1	CYP2C19 inhib 84
Fc1ccc(NC(=S)NCCc2ccccc2)c(F)c1F	CYP2C19 inhib 83
Cc1onc(-c2c(Cl)cccc2Cl)c1C(=O)N1CCCc2ccccc21	CYP2C19 inhib 91, CYP2C9 inhib 82
Cn1c(Cn2c(=O)sc3ccccc32)nnc1SCc1cccc(F)c1	none (no result: CYP2C9 act, Pyk2 oligo antag, CYP2C19 inhib, CYP2C9 inhib, CYP2C19 act)
CCN(CCNC(=O)C1CCN(Cc2nc(-c3cccc(Cl)c3)oc2C)CC1)c1ccccc1	Cav32 inh -6.94
C=CCn1c(SCC(=O)Nc2cc(C)c(Cl)cc2OC)nnc1-c1ccco1	none
O=C(NCc1ccncc1)C1CCN(S(=O)(=O)Cc2ccccc2)CC1	CYP2C9 inhib 91.7
COC(=O)CSc1nnc(-c2ccc3c(c2)OCO3)n1C	none
C#CCNC(=O)C1=C[C@H](c2ccc(Br)cc2)C[C@H](OCCCCO)O1	none (no result: CYP2C9 act, Pyk2 oligo antag, CYP2C19 inhib, CYP2C9 inhib, CYP2C19 act)
COc1ccc(CC(=O)NC(C)c2nnc(SCCOc3ccc(OC)cc3)n2C)cc1 (stereo unspecified)	none
